The list is not random: actives were taken first. Their share in the collection is about 2.3%.
ANO1 block: inhibitors of mouse TMEM16A calcium-activated chloride channel; Q8BHY3; HEK293 TMEM16A/YFP iodide influx fluorescence, ionomycin; normalized B-score (activity score, 25-100; higher = stronger inhibition) at 10 µM; 1.2% of 310,000 active; AID 588511;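 active = ratio plate-corrected score three or more library SD toward inhibition, starting fluorescence score within five deviations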;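 also: score derived from kinetic fluorescence span divided by baseline fluorescence per well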
CHT PAM: human CHT allosteric activation | Q9GZV3 | CHT-expressing cells, membrane potential dye, choline EC20; hits give high values; LV-AA mutant CHT in HEK293 cells | B-score at 10 µM | 0.49% of 310,000 active | AID 488977;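 active = initial fluorescence not abnormally high and integrated response B-score, plate-corrected, over 3 SD above library mean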
Target sequence (Q9GZV3 whole entry, looked up): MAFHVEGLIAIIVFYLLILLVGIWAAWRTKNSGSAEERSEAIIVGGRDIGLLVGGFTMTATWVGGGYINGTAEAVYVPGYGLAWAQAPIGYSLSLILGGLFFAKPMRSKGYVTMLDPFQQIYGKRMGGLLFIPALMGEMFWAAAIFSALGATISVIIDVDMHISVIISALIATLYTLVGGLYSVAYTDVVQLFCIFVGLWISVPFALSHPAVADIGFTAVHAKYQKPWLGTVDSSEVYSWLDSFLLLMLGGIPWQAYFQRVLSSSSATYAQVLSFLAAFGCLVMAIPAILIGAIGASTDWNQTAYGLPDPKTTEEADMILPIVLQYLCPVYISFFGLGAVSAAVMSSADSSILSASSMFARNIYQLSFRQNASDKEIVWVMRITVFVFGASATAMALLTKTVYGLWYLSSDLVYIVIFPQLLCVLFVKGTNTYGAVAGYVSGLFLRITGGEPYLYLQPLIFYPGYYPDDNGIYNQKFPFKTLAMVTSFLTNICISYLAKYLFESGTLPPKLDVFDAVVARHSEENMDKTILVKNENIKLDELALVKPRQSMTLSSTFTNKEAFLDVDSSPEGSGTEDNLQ
TMEM16A act: activators or potentiators of mouse TMEM16A chloride channel | B-score at 10 µM | Q8BHY3 | HEK293 TMEM16A/YFP-H148Q/I152L, iodide quench fluorescence; hits give low values | AID 623877 | 0.3% of 340,000 active;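 active = fluorescence-ratio B-score plate-corrected deviation score at least 3 library SD below zero, with starting fluorescence score within 5 deviations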;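 also: channel opened by trigger with iodide after compound preincubation; score built on the fluorescence ratio of max minus min over baseline; more negative score means more quench and so TMEM16A activation or potentiation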
CHT inh: human CHT choline transport inhibition | Q9GZV3 | CHT-expressing cells, membrane potential dye, choline response; hits give low values | B-score at 10 µM | 0.86% of 310,000 active | AID 488975;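 active = B-score over 3 SD under the library average, and starting fluorescence ratio not unusually high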;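 also: choline stimulus applied at its EC90 after an EC20 pre-addition; B-score computed on integrated fluorescence ratio after choline addition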
* = called active by the depositor; i = inactive; / = no result given.

SMILES | ANO1 block | CHT PAM | TMEM16A act | CHT inh
C=CCn1c(SCC(=O)N2CCN(c3ccc(F)cc3)CC2)nnc1-c1ccco1 | 25* | i | i | i
CCOC(=O)Cc1csc(NC(=O)COc2ccc(N(C)S(=O)(=O)c3cccs3)cc2)n1 | 100* | i | i | i
CCOc1c2ccc(C(=O)NCCc3cccs3)cc2nn1CC | i | i | i | i
CCc1ccc(N(CC(=O)NCCc2ccccc2)C(=O)CCC(=O)Nc2ccccn2)cc1 | i | i | i | i
O=S(=O)(N1CCCCC1)N1CCN(c2cc(Cl)ccc2Cl)CC1 | i | i | -8.02* | i
O=C(c1ccc(Br)cc1)c1cc2ccc(O)cc2oc1=O | 25* | i | i | i
CC(C)c1ccc(OCc2ccc(C(=O)N3CCN(c4ccccn4)CC3)cc2)cc1 | 100* | i | i | i
O=C(COCc1cc(-c2ccc3c(c2)OCO3)on1)N1CCN(c2cccc(C(F)(F)F)c2)CC1 | 25* | i | i | i
COc1ccccc1N1CCN(C(=O)C2CCCN(S(=O)(=O)c3ccc4c(c3)CCCN4C(C)=O)C2)CC1 (centres undefined) | 25* | i | i | i
Nc1nc(Cl)cc(N2CCC(c3cc(-c4ccc(Cl)cc4)n[nH]3)CC2)n1 | 100* | i | i | i
CCc1nc(SCC(=O)N2CCOCC2)c2c(=O)n(C)c(=O)n(C)c2n1 | i | i | i | i
COC(=O)c1c(C)oc2ccc(N(C(=O)c3ccncc3)S(=O)(=O)c3ccc(C)cc3)cc12 | 100* | i | i | i
Cc1ccc(C(=O)CN(CCCC(N)=O)C(=O)c2ccncc2)cc1 | i | i | i | i
COc1ccccc1CN1C[C@@H]2C[C@@H](C3=Cc4cccc(OC)c4OC3)N3CCC[C@@]23C1=O | i | i | -4.71* | i
CCOC(=O)C1=C(N)Oc2cc(O)ccc2C1c1cccc(Cl)c1 (centres undefined) | i | i | i | i
Cc1ccc2nc(N3C(=O)C(O)=C(C(=O)c4ccco4)C3c3ccc(O)cc3)sc2c1 (centres undefined) | 25* | i | i | i
COc1ccc(/C=C2\COc3ccccc3C2=O)cc1OC | i | i | i | i
CC(=O)c1ccc(N2CCN(C(=O)c3cc4c(s3)CCCC4)CC2)cc1 | i | i | -37.1* | i
O=C(COC(=O)c1ccc(O)cc1O)Nc1ccc2ccccc2c1 | / | / | i | /
COc1cc(C)nc(N2CCCC(C(=O)Nc3cc(Cl)ccc3OC)C2)n1 (centres undefined) | 25* | i | i | i
O=C(Nc1nc2ccccc2n1CCN1CCCCC1)C1CCCCC1 | 25* | i | i | i
Cc1ccc(NC(=O)COc2ccccc2)cc1S(=O)(=O)N1CCCCCC1 | 25* | i | i | i
O=C(NCc1ccncc1)C(=O)N/N=C/c1ccccn1 | i | i | i | i
C[C@@H]1COC(=O)[C@H](CC(=O)OC(C)(C)C)C/C=C\C[C@@H](CC(=O)N(CCO)Cc2ccccc2)C(=O)N1 | / | / | i | /
O=[N+]([O-])c1ccc(S(=O)(=O)NCCS(=O)(=O)N2CCN(c3ccccc3)CC2)cc1 | i | i | -28.8* | i
SMILES | ANO1 block | CHT PAM | TMEM16A act | CHT inh
NC(=O)c1ccc(NS(=O)(=O)c2ccc(Br)s2)cc1 | / | / | -20.7* | /
Cn1c2c(c(=O)n(C)c1=O)C(C(F)(F)F)(C(F)(F)F)N=C(C1CCCCC1)N2 | i | i | i | i
Cc1c(CCOC(=O)CC23CC4CC(CC(C)(C4)C2)C3)sc[n+]1CC(=O)c1ccccc1 | 100* | i | i | i
O=c1c(Cl)c(O)ccn1C1OC(CO)C(O)C1O (centres undefined) | / | / | i | /
COc1ccc(NC(=O)CSc2ccc(-c3cccnc3)nn2)cc1 | i | i | i | i
Cc1cc(C)cc(OCC(=O)N2N=C(C(F)(F)F)CC2(O)C(C)(C)C)c1 (centres undefined) | 100* | i | i | i
COc1ccc(C(c2c(C)n(C)n(-c3ccccc3)c2=O)c2c(C)n(C)n(-c3ccccc3)c2=O)c(OC)c1OC | i | i | i | i
COc1cccc(C2=CC(c3ccc(N(C)C)cc3)n3ncnc3N2)c1 (centres undefined) | i | i | / | -9.27*
Oc1c(Cl)cc(Cl)cc1Sc1cc(Cl)cc(Cl)c1O | 100* | i | / | i
COc1ccc(SCC(=O)c2cc(C)c(OC(=S)N(C)C)c(C)c2)cc1 | 25* | i | i | i
Cc1nn(-c2cccc(Cl)c2)c2nc(C(F)(F)F)[nH]c(=O)c12 | 100* | i | i | i
O=C1ON=C(c2ccccc2)/C1=C/c1ccc(-c2ccccc2[N+](=O)[O-])o1 | 25* | i | -6.23* | i
COC(=O)C1CCN(CC(=O)Nc2cc(Cl)ccc2OC)CC1 | i | i | / | -9.68*
COc1ccc2[nH]c(=O)c(CN(C3CCCCC3)C(c3nnnn3Cc3ccco3)C(C)C)cc2c1 (centres undefined) | 100* | i | i | i
Cn1c(=O)c(/C=C/c2ccccc2)nc2ccccc21 | i | i | i | i
CCN(CC)c1ccc(NS(=O)(=O)c2ccc(OC)cc2)cc1 | i | i | i | i
Cc1ccc(N2CCN(S(=O)(=O)N3CCCCC3)CC2)cc1Cl | i | i | i | i
COc1ccc(N2CCN(C(=O)c3ccc(Cl)c(S(=O)(=O)N4CCCC4)c3)CC2)cc1 | i | i | i | i
CCc1ccc(CNc2ccc3c(c2)ncn3C(C)(C)C)cc1 | i | i | i | i
Cn1c(-c2ccncc2)nc2ccccc21 | i | i | i | i
C/C(=N\Nc1ncc(Cl)cc1Cl)c1ccccn1 | / | / | -7.78* | /
Cc1cc(C(=O)OCC(=O)N(C)c2ccccc2)c(C)o1 | / | / | i | /
Cc1ccccc1OCc1nnc(SCC(=O)Nc2ccc3nc(SCC(=O)NC(C)(C)C)sc3c2)n1C | 100* | i | i | i
Cc1cc(C)c2nc(-c3ccccn3)cc(C(=O)Nc3ccc(S(=O)(=O)Nc4cc(C)on4)cc3)c2c1 | 25* | i | i | i
COc1ccc(-n2ccnc2SCC(=O)Nc2ccc(OC)cc2OC)cc1 | i | i | i | i
CC(C)CC(=O)NC(=S)Nc1ccc(N2CCOCC2)cc1 | i | i | i | i
CCC1(CC)NC(=O)N(CC(=O)OCC(=O)NC(=O)c2ccccc2OC)C1=O | i | i | i | i
O=S(=O)(c1cccs1)N1CCN(CCOc2ccc(Cl)cc2)CC1 | / | / | i | /
N#CC(C#N)=C1C=CC=CN1/C(=C\c1ccccc1Cl)C(=O)c1ccccc1 | i | i | -8.37* | i

Source: PubChem BioAssay (Johns Hopkins Ion Channel Center)
